# Source: PubChem BioAssay (Tox21)
# Unmarked numbers belong to inactive results. Results filed as inconclusive are left out. Where a call stands in place of a potency, no number is given. Activity calls are given as the source filed them. Unless noted, calls come from the whole dose curve; as a rule, active = well fitted curve in the direction sought with a large enough effect in the repeat runs; inconclusive = weak or mixed curves; inactive = no such curve, though single readings can be large; an effect the other way counts as inactive or inconclusive.
# How the values were obtained:
# [1] = qHTS assay for small molecule agonists of the p53 signaling pathway (AID 651631; calls by dose curve; note: nearly all actives have a fitted effect of over 15% in size)
# In short: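 HCT-116 cells carrying a stable p53 response element–beta-lactamase reporter were plated, rested 5 h at 37 °C, then exposed to compound in DMSO for 16 h at 37 °C; reporter activity was read as FRET substrate fluorescence after 2 h at room temperature.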
# [2] = qHTS assay for small molecules that induce genotoxicity in human embryonic kidney cells expressing luciferase-tagged ATAD5 (AID 651632); note: nearly all actives have a fitted effect of over 15% in size
# In short: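 Luminescent reporter readout, HEK293T ATAD5-luc line: 16 hr drug exposure (37C, 5% CO2) followed by Amplite, 30 min RT.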
# [3] = qHTS assay for small molecule agonists of the p53 signaling pathway - cell viability (AID 651633; calls by dose curve; note: series mostly up to about 83 µM; nearly all actives have a fitted effect of over 30% in size)
# In short: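 p53RE-bla cells were treated with compound for 16 hours at 37 C. Cytotoxicity was then measured as CellTiter-Glo luminescence after 30 min at room temperature.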
# [4] = qHTS assay for small molecule disruptors of the mitochondrial membrane potential - cell viability (AID 720634; calls by dose curve;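 note: human HepG2 liver cancer cells; series mostly up to about 83 µM; nearly all actives have a fitted effect of over 20% in size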)
# In short: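 HepG2, 1 hr compound, 37 C. ATP luminescence via CellTiter-Glo, 30 min RT, same well as m-MPI.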
# [5] = qHTS assay for small molecule disruptors of the mitochondrial membrane potential (AID 720635)
# In short: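 HepG2 cells exposed to compound 1 hr at 37C, then Mito-MPS dye 30 min. Ratio read of aggregate (540/590 nm) versus monomer (490/535 nm) fluorescence.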
# [6] = qHTS assay to test for compound auto fluorescence at 590 nm (red) in HepG2 cells (AID 720674)
# In short: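 HepG2 cells, 2,000 per well in MEM with 10% FBS, attached overnight at 37 C, then got 23 nL compound or DMSO. After 1 hr at 37 C, 5% CO2, red fluorescence was read at 540/590 nm against Rose Bengal sodium as reference.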
# [7] = qHTS assay to test for compound auto fluorescence at 535 nm (green) in HepG2 cells (AID 720675)
# [8] = qHTS assay to test for compound auto fluorescence at 460 nm (blue) in HEK293 cells (AID 720678)
# In short: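 Intrinsic compound fluorescence is recorded in live HEK293 cultures after overnight incubation at 37C, 5% CO2, using excitation 405 nm and emission 460 nm. Values are referenced to triamterene.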
# [9] = qHTS assay to test for compound auto fluorescence at 590 nm (red) in HEK293 cells (AID 720679)
# In short: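 Red autofluorescence, HEK293 cells: 2,000 cells/well; attach 4-5 hr 37C; add 23 nL cpd or DMSO; incubate o/n 37C 5% CO2; read Ex540/Em590; Rose Bengal sodium reference.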
# [10] = qHTS assay to test for compound auto fluorescence at 460 nm (blue) in HEK293 cell free culture (AID 720681)
# In short: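 Compounds were added to cell-free DMEM with 10% FBS and fluorescence read directly. The blue channel used 405 nm excitation and 460 nm emission, with triamterene as the reference fluorophore.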
# [11] = qHTS assay to test for compound auto fluorescence at 535 nm (green) in HEK293 cell free culture (AID 720682)
# In short: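 Read-out: 485/535 nm fluorescence intensity, calibrated against fluorescein. Medium only (DMEM + 10% FBS, no cells); test compound or DMSO vehicle added by pintool before plate reading.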
# [12] = qHTS assay to test for compound auto fluorescence at 590 nm (red) in HEK293 cell free culture (AID 720683)
# In short: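 Cell-free wells of DMEM with 10% FBS received compound, and intrinsic fluorescence was read at excitation/emission 540/590 nm. Values expressed as equivalence to Rose Bengal sodium.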
# [13] = qHTS assay to test for compound auto fluorescence at 590 nm (red) in HepG2 cell free culture (AID 720684)
# In short: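 Compounds are added to culture medium (MEM, 10% FBS) lacking cells, then fluorescence is read at excitation 540 nm, emission 590 nm, with Rose Bengal sodium as the equivalency standard.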
# [14] = qHTS assay to test for compound auto fluorescence at 460 nm (blue) in HepG2 cell free culture (AID 720685)
# In short: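 Compound (23 nL) or DMSO pinned into cell-free MEM with 10% FBS; blue fluorescence read at 405/460 nm excitation/emission, expressed as auto-fluorescence equivalency to triamterene.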
# [15] = qHTS assay to test for compound auto fluorescence at 535 nm (green) in HepG2 cell free culture (AID 720686)
# [16] = qHTS assay to test for compound auto fluorescence at 460 nm (blue) in HepG2 cells (AID 720687)
# In short: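 HepG2 cells in MEM with 10% FBS, attached overnight at 37 C, were exposed to compound or DMSO for 1 hr at 37 C, 5% CO2. Blue fluorescence was read at 405/460 nm, with triamterene as reference fluorophore.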
# [17] = target: Glucocorticoid receptor (Homo sapiens) (UniProt P04150); test: qHTS assay to identify small molecule agonists of the glucocorticoid receptor (GR) signaling pathway (AID 720691; active = well fitted activation curve with a large enough effect in the signal ratio in the repeat runs, not every such curve was filed as active; the % refers to the signal ratio; note: potency is the fitted concentration of half-maximal effect)
# Chain of Glucocorticoid receptor (Homo sapiens) (P04150 whole entry, looked up): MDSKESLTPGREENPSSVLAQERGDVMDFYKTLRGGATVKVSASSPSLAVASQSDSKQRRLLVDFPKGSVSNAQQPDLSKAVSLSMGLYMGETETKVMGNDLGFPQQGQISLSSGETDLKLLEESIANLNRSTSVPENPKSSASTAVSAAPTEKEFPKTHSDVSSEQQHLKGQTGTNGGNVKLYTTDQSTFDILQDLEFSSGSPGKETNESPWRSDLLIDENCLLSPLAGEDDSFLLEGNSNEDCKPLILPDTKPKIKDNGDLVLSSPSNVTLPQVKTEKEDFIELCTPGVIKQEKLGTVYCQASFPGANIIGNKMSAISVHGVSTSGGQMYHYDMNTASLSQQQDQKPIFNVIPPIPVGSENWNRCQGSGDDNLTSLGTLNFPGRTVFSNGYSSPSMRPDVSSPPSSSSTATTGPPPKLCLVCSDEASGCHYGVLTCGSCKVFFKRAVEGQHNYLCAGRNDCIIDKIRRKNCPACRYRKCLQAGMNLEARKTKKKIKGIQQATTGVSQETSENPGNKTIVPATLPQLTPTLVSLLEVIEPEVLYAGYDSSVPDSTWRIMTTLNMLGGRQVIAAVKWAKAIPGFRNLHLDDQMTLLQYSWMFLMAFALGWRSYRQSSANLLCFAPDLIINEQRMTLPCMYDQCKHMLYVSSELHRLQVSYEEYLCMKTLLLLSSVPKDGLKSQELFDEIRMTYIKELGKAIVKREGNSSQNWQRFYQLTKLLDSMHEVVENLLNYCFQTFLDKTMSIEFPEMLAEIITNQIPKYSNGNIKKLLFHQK
# In short: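 qHTS in GR-bla HeLa cells: 4 h settling at 37 C/5% CO2, 18 h compound incubation at 37 C, 2 h LiveBLAzer B/G FRET substrate at room temperature, fluorescence intensity measured.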
# [18] = target: Glucocorticoid receptor (Homo sapiens) (UniProt P04150); test: qHTS assay to identify small molecule antagonists of the glucocorticoid receptor (GR) signaling pathway (AID 720692; active = well fitted inhibition curve with a large enough effect in the signal ratio in the repeat runs, not every such curve was filed as active; the % refers to the signal ratio)
# In short: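 Inhibition of glucocorticoid signalling is measured in HeLa cells with a GRE-controlled beta-lactamase reporter; cells are co-treated with compound and 5 nM dexamethasone (final) for 18 h before FRET substrate readout.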
# [19] = qHTS assay to test for compound auto fluorescence at 535 nm (green) in HEK293 cells (AID 720680)
smiles,measurement,setting,value
CCC(C)(CCCC(C)C)OC(C)=O (configuration not stated),Potency,[1],inactive
same,Potency,[2],inactive
same,Potency,[3],inactive
same,outcome,[4],inactive
same,Potency,[5],inactive
same,outcome,[6],inactive
same,outcome,[7],inactive
same,outcome,[8],inactive
same,outcome,[9],inactive
same,outcome,[10],inactive
same,outcome,[11],inactive
same,outcome,[12],inactive
same,outcome,[13],inactive
same,outcome,[14],inactive
same,outcome,[15],inactive
same,outcome,[16],inactive
same,Potency,[17],inactive
same,Potency,[18],inactive
C=CC(=O)OCCCl,Potency,[1],inactive
same,Potency,[3],inactive
same,outcome,[4],inactive
same,Potency,[5],inactive
same,outcome,[6],inactive
same,outcome,[7],inactive
same,outcome,[8],inactive
same,outcome,[9],inactive
same,outcome,[19],inactive
same,outcome,[10],inactive
same,outcome,[12],inactive
same,outcome,[13],inactive
same,outcome,[14],inactive
same,outcome,[15],inactive
same,outcome,[16],inactive
CN(C)[C@@H]1C(=O)C(C(=O)NCN2CCCC2)=C(O)[C@@]2(O)C(=O)C3=C(O)c4c(O)cccc4[C@@](C)(O)C3C[C@@H]12 (some centres not stated),Potency,[1],inactive
same,Potency,[2],inactive
same,Potency,[3],inactive
same,outcome,[4],inactive
same,Potency,[5],inactive
same,outcome,[6],inactive
same,outcome,[7],inactive
same,outcome,[8],inactive
same,outcome,[9],inactive
same,outcome,[19],inactive
same,outcome,[10],inactive
same,outcome,[12],inactive
same,outcome,[13],inactive
same,outcome,[14],inactive
same,outcome,[15],inactive
same,outcome,[16],inactive
same,Potency,[17],inactive
same,Potency,[18],inactive
COc1ccc2cc1Oc1cc3c(cc1OC)CC[N+](C)(C)[C@H]3Cc1ccc(cc1)Oc1c(OC)c(OC)cc3c1[C@@H](C2)[N+](C)(C)CC3,Potency,[1],inactive
same,Potency,[2],inactive
same,Potency,[3],inactive
same,outcome,[4],inactive
same,Potency,[5],inactive
same,outcome,[6],inactive
same,outcome,[8],inactive
same,outcome,[9],inactive
same,outcome,[19],inactive
same,outcome,[10],inactive
same,outcome,[11],inactive
same,outcome,[12],inactive
same,outcome,[13],inactive
same,outcome,[14],inactive
same,outcome,[15],inactive
same,outcome,[16],inactive
same,Potency,[17],inactive
same,Potency,[18],inactive
CCOC(=O)C1=NOC(c2ccccc2)(c2ccccc2)C1,Potency,[1],inactive
same,Potency,[2],inactive
same,Potency,[3],inactive
same,outcome,[4],inactive
same,outcome,[6],inactive
same,outcome,[7],inactive
same,outcome,[8],inactive
same,outcome,[9],inactive
same,outcome,[10],inactive
same,outcome,[11],inactive
same,outcome,[12],inactive
same,outcome,[13],inactive
same,outcome,[14],inactive
same,outcome,[15],inactive
same,outcome,[16],inactive
same,Potency,[17],inactive
same,Potency,[18],inactive
C[N+]1(C)CCCC(OC(=O)C(O)(c2ccccc2)c2ccccc2)C1 (configuration not stated),Potency,[1],inactive
same,Potency,[2],inactive
same,Potency,[3],inactive
same,outcome,[4],inactive
same,"fluorescence, relative to Rose Bengal",[6],0.011% [at 18.6 µM]
same,"fluorescence, % of fluorescein control",[7],-0.152% [at 18.6 µM]
same,"fluorescence, % of triamterene",[8],0.0818% [at 18.6 µM]
same,"fluorescence, % of fluorescent control",[9],0.215% [at 18.6 µM]
same,"fluorescence, % of fluorescein",[19],-0.129% [at 18.6 µM]
same,"fluorescence, % of fluorescent control",[10],0.158% [at 18.6 µM]
same,activity change,[11],-0.0354% [at 18.6 µM]
same,"fluorescence, % of fluorescent control",[12],0.023% [at 18.6 µM]
same,"fluorescence, % of fluorescent control",[14],-0.0313% [at 18.6 µM]
same,"fluorescence, % of fluorescein control",[15],-0.0015% [at 18.6 µM]
same,"fluorescence, % of fluorescent control",[16],-0.102% [at 18.6 µM]
same,Potency,[17],7.23 µM (active)
